USP10 block = blocks human USP10 ubiquitin-rhodamine cleavage; purified USP10, Ub-rhodamine fluorescence, 60 min; inhibition, % at 20 µM; 1.1% of 47,000 active
USP8 inh = inhibitors of human USP8 deubiquitinase; P40818; purified USP8, Ub-rhodamine cleavage fluorescence, 30 min; inhibition, % at 20 µM; 4.2% of 47,000 active
USP17 inh = inhibitors of human USP17 deubiquitinase; 6.5% of 47,000 active; purified USP17, Ub-rhodamine cleavage fluorescence, 3 h; inhibition, % at 50 µM
Target sequence (A8MUK1 whole entry, looked up): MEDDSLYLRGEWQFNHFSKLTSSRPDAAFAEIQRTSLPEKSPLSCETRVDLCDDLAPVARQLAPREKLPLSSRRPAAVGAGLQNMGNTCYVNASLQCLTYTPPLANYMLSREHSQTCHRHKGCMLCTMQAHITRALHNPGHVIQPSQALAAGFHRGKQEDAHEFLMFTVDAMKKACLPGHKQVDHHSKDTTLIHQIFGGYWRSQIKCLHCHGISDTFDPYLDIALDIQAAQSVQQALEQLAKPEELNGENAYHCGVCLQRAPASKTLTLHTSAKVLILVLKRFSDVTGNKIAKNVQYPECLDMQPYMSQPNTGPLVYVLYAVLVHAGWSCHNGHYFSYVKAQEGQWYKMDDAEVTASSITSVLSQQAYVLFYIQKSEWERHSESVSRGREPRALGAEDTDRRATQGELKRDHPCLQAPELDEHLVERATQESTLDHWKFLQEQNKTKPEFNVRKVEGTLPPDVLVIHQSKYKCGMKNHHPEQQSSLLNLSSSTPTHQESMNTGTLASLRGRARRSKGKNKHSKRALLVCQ
USP30 block = human USP30 deubiquitinase inhibition; Q70CQ3; purified USP30, Ub-rhodamine cleavage fluorescence; inhibition, % at 25 µM; 5.3% of 47,000 active
USP7 block = inhibitors of human USP7 deubiquitinase | Q93009 | purified USP7, Ub-rhodamine cleavage fluorescence | inhibition, % at 20 µM | 0.3% of 47,000 active
UCHL1 inh = human UCHL1 deubiquitinase inhibition. 0.2% of 47,000 active. inhibition, % at 20 µM. P09936. purified UCHL1, Ub-rhodamine cleavage fluorescence. AID 1645859
Numbers without * were called inactive; i = inactive; x = no result given. Shown are actives, neighbours in structure and some others; about 13% of the full set was active somewhere. No stated cut-off is given here; in the data, active means inhibition above about 30%; inactive means the rest.

SMILES | USP10 block | USP8 inh | USP17 inh | USP30 block | USP7 block | UCHL1 inh
Cc1cc2cc(CNC(=O)c3ccccc3[N+](=O)[O-])ccc2[nH]1 | 0 | -59 | 39* | 1 | 3 | 5
CCOC(=O)CN(C(=O)c1ccc(-c2ccccc2)[nH]1)C(C(=O)NC1CCCCC1)c1ccc(F)cc1 (configuration not stated) | -6 | -8 | -15 | -110 | -2 | 1
COc1cccc(C(=O)Nc2cnc(-c3ccccc3)nc2)c1 | 1 | 3 | 4 | 1 | -40 | 2
Cc1cc(C)c2cc3c(nc2c1)OC(=O)N(Cc1ccco1)C3 | 3 | 19 | 56* | 30 | 3 | 3
Cc1cccc(N2C(=O)/C(=C\c3ccc4c(c3)OCCO4)c3ccccc3C2=O)c1 | -6 | 88* | 55* | 6 | -17 | -4
Cn1c(NC(=O)c2ccc(Cl)cc2)c(-c2ccccn2)c(=O)c2ccccc21 | -9 | 43* | 21 | -7 | 1 | 0
O=C(c1[nH]nc2c1COc1ccccc1-2)N1CCC(CCN2CCOCC2)CC1 | 0 | 1 | 0 | 13 | 4 | 3
COc1cc2c(cc1OC)[C@H]1Cc3cc(OC)c(OC)cc3[C@@H](C2)N1C | -2 | 17 | 14 | -6 | 1 | 5
O=C(Nc1ccc2c(c1)OCO2)C1CC(=O)N(c2ccc3c(c2)OCCO3)C1 (configuration not stated) | -4 | -3 | 15 | -12 | -8 | -2
COc1ccc(NS(=O)(=O)c2cccc(NC(=O)CCOc3ccccc3OC)c2)cc1 | 6 | 7 | -3 | x | 3 | 3
COC(=O)c1ccc(CSc2nc(N)cc(=O)[nH]2)cc1 | 1 | -7 | 0 | 21 | 5 | 3
COc1ccccc1CC(=O)N1CCCC(c2ccnc(=O)[nH]2)C1 (configuration not stated) | 11 | -6 | -4 | -24 | -3 | -4
NCc1ccc([C@@H]2CN(C(=O)c3ccc4ncccc4c3)C[C@H]2c2ccn[nH]2)cc1 | -2 | -12 | 68* | x | 12 | 1
O=C1c2ccccc2-n2c1nc1ccccc1c2=O | 5 | 21 | 50* | -12 | 0 | 8
COc1ccc(CSc2nccc(-c3ccc(Cl)cc3)c2C#N)cc1 | 0 | -44 | -3 | 2 | -16 | -1
COc1ccc(CNc2nn3c(-c4cncc(OC)c4)cnc3s2)cc1 | 4 | 6 | -1 | 100* | 5 | -2
Fc1ccc(-c2cn3c4ccccc4n(Cc4ccc(Cl)cc4)c3n2)cc1 | -4 | 62* | 46* | -12 | -53 | 0
Clc1ccc2nc(NC3=NCN(CCc4ccccc4)CN3)nc(-c3ccccc3)c2c1 | -1 | 9 | -5 | 38* | 4 | -2
Cc1nn(-c2ccc(Cl)cc2)c2[nH]c(=O)c(CNCc3ccc4c(c3)OCO4)cc12 | -1 | 81* | 27 | 9 | -1 | 2
Cc1nc2cc(NC(=O)c3ccc(N4CCCC4)nn3)ccc2s1 | 0 | -35 | x | -1 | 2 | 0
CC(Oc1ccc(F)cc1)C(=O)Nc1ccccc1Br (configuration not stated) | 3 | 6 | 10 | 7 | -8 | 0
CCc1noc(-c2ccn3c(CC(=O)Nc4ccccc4C)nnc3c2)n1 | 18 | 76* | 25 | 12 | 9 | 1
CSc1nc(SCC(=O)N(c2ccccc2)c2ccccc2)c2c3c(sc2n1)COC(C)(C)C3 | 0 | 9 | -4 | -3 | 14 | -4
CN(C)c1cc(C(=O)NCc2cccnc2)nc2ccnn12 | 1 | -31 | -7 | 2 | 0 | -3
O=C(c1cnn2cccnc12)N1CCCCC1c1nc2ccccc2[nH]1 (configuration not stated) | -3 | 2 | 1 | -11 | -3 | -1
SMILES | USP10 block | USP8 inh | USP17 inh | USP30 block | USP7 block | UCHL1 inh
Cc1noc(-c2cc(=O)n(CC(=O)Nc3ccccc3)c3ccccc23)n1 | 9 | 0 | 42* | x | -1 | 0
CN(C)c1ccc(NC(=O)c2ccc(Cn3cc([N+](=O)[O-])cn3)cc2)cc1 | 3 | 46* | 29 | -55 | 0 | 2
COc1ccc([C@H]2[C@H](C(=O)c3cccs3)N3c4ccccc4C=CC3C23C(=O)c2ccccc2C3=O)c(OC)c1 (some centres not stated) | -3 | -237 | -159 | i | -155 | -150
CC(=O)c1c(O)c2ccccc2n(Cc2ccccc2)c1=O | -5 | 36* | -32 | -77 | -34 | -3
COc1ccc2c(c1)c1nc(C)sc1n2CCN1CCOCC1 | 0 | 43* | 12 | 8 | 0 | 1
Cc1cccc(CN2CCCC(c3cnc(Nc4cnccn4)cn3)C2)n1 (configuration not stated) | -6 | -13 | -13 | -54 | -4 | -4
COc1cccc(Nc2nc(N)nc(CN3CCC(C(N)=O)CC3)n2)c1 | -8 | 8 | -9 | -32 | -2 | -6
COc1ccc(NC(=O)CN2CCC3(O)CCCCC3C2c2ccccc2OC)cc1 (configuration not stated) | -4 | -32 | -19 | -16 | 1 | 2
Cn1ccnc1CN1CCC2(CC1)CN(c1cccnc1)c1ccccc12 | -6 | -101 | -20 | -31 | 0 | 1
C[C@@]12C[C@H](CN)N(C(=O)CCn3ccnc3)[C@@H]1CCCC[C@H]2O | -9 | 3 | -4 | -71 | 0 | -2
Cn1c(=O)c2c(ncn2CC(=O)OCC(=O)Nc2cccc(F)c2)n(C)c1=O | 0 | 6 | 3 | 0 | 2 | -2
CC1O[C@@H](c2ccc3c(c2O)C(=O)C2=C(C3=O)[C@@]3(O)C(=O)C(O)[C@](C)(O)C[C@@]3(O)C=C2)CC[C@@H]1OC(=O)/C=C/C=C/C=C/[C@@H]1O[C@@](C)(C(=O)O)O[C@H]1C (some centres not stated) | -5 | -79 | 48* | -106 | -18 | 38*
CCn1c(COc2ccccc2OC)nnc1SCc1ccccc1 | 1 | 3 | -9 | 9 | -5 | 0
O=C(CN1CC(c2nc(-c3ncccn3)no2)C1)Nc1ccc(F)c(Cl)c1 | 1 | -49 | -12 | 7 | 0 | 3
Cc1ccc2c(CNCCC3=CCCCC3)c(C(=O)O)n(C)c2c1 | 72* | -8 | -4 | -4 | 1 | 0
COc1cccc(NS(=O)(=O)c2cc(C(=O)N3CCN(Cc4ccc(OC)c(OC)c4OC)CC3)ccc2NCc2ccccc2Cl)c1 | 8 | 24 | 3 | 12 | 12 | 3
CCOc1ccc(Nc2cc(C(=O)NCc3ccc(C)cc3)c3ccccc3n2)cc1 | 11 | 1 | 53* | x | 8 | 2
CCN(CC)S(=O)(=O)c1ccc(/C(=C\Nc2ccc(Cl)cc2)c2ncc(C(F)(F)F)cc2Cl)s1 | 3 | 36* | 13 | -11 | 13 | 7
COc1ccc(NC(=O)CSc2oc(-c3ccc(C)cc3)nc2S(=O)(=O)c2ccc(Br)cc2)c(OC)c1 | 2 | 13 | 59* | 16 | 6 | 3
COc1cc(OC)cc(C(=O)Nc2cc(-c3cccnc3)no2)c1 | 0 | 13 | 8 | 16 | 8 | 2
COc1cc(OC)cc(C(=O)Nc2ccc(O)c(-c3nc4cnccc4o3)c2)c1 | -1 | -4 | 35* | 0 | 5 | 0
COc1cc2c(=O)n(CCCC(=O)NCC3CCCO3)c(=O)n(CC(=O)NC3CCCCC3)c2cc1OC (configuration not stated) | 2 | 12 | 3 | 33* | 1 | 0
COc1ccc(NS(=O)(=O)c2ccc(O)c([N+](=O)[O-])c2)cc1S(=O)(=O)N1CCCCC1 | 1 | -27 | -9 | -57 | -5 | 2

High-throughput results as filed in PubChem BioAssay.
